# From PubChem BioAssay
# Calls of active or inactive are those of the source.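 How the source made its calls: active means compounds killing one labelled cell type while sparing the other, by normalised counts and ratio limits, not self-fluorescent; inactive means the rest.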
# Assay: EMT-state selective cytotoxicity in co-culture – imaging, PC-3E GFP, TEM4-18 mCherry, primary screen (AID 1345086);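 further: cells exposed to compound for 72 h before imaging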;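 on red/green cell ratio (normalised): normalised mesenchymal count divided by normalised epithelial count so high means epithelial killing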
# Conditions: PC-3E GFP / TEM4-18 mCherry co-culture, imaging cell counts; at 1 µM; actives lie on both sides; counts scaled to control wells, 1 = unselective
row,Structure (SMILES),red/green cell ratio (normalised)
1,CO[C@H]1OC2COC(c3ccccc3)OC2[C@H](OCc2ccccc2)[C@@H]1OCc1ccccc1 (some centres not stated),1 (inactive)
2,CCN1CCN(c2c(F)cc3c(=O)c(C(=O)O)cn4c3c2OC[C@@H]4C)CC1,0.75 (inactive)
3,O=C1C[C@@H]2[C@H](Br)[C@@H](O)C[C@@H]2O1,0.73 (inactive)
4,COC(=O)C[C@@H]1C2(C)C(=O)C3CC4(OC3(O)C1(C)C)C1=CC(=O)O[C@@H](c3ccoc3)[C@]1(C)CCC42 (some centres not stated),1.06 (inactive)
5,COc1cc(O)c2c(c1C)C(C(C)=O)COC2=O (configuration not stated),0.88 (inactive)
6,O=C(O)C1O[C@@H](O)[C@@H](O)[C@@H](O)C1O (some centres not stated),0.93 (inactive)
7,CC(C)(C)Oc1c(F)c(F)nc(F)c1Cl,0.97 (inactive)
8,C=C(C)n1cc(C(=O)OC)c(=O)c2cc(F)c(F)c(OC)c21,1.15 (inactive)
9,COc1ccc(-c2oc3ccccc3c(=O)c2OC)cc1,0.92 (inactive)
10,C=CCOC(=O)N1C(=O)O[C@H]2C(OC(C)=O)C(COC(C)=O)O[C@H](Sc3ccc(C)cc3)[C@H]21 (some centres not stated),0.89 (inactive)
11,COC(=O)CC1C(C)(C)C(OC(C)=O)[C@@H]2[C@@H](OC(C)=O)[C@]34O[C@@]2(O)C1(C)C3CC[C@]1(C)C4=CC(=O)O[C@H]1c1ccoc1 (some centres not stated),1.07 (inactive)
12,O=C(NCC1O[C@@H](OC2C(NC(=O)c3ccccc3)C[C@@H](NC(=O)c3ccccc3)[C@H](OC3OC(COS(=O)(=O)O)[C@@H](OS(=O)(=O)O)[C@H](NC(=O)c4ccccc4)[C@H]3OS(=O)(=O)O)[C@H]2OS(=O)(=O)O)[C@H](OS(=O)(=O)O)[C@@H](OS(=O)(=O)O)C1OS(=O)(=O)O)c1ccccc1 (some centres not stated),1.21 (inactive)
13,COC(=O)c1c[nH]c2c(OC)c(F)c(F)cc2c1=O,1.14 (inactive)
14,COc1cc2c(c3oc4ccccc4c(=O)c13)[C@@H]1C=CO[C@@H]1O2,0.91 (inactive)

# Same assay, conditions: PC-3E GFP / TEM4-18 mCherry co-culture, imaging cell counts; measured here: epithelial PC-3E GFP cell survival; at 1 µM
row,Structure (SMILES),normalised cell number
1,C/C=C/[C@@H]1C=C[C@@H]2C[C@H](C)CC[C@H]2[C@]1(C)/C(O)=C1\C(=O)[C@H](CO)N(C)C1=O,0.99
2,CCCC1=CC(=O)[C@H](O)[C@H]1O,1.02
3,COc1cc(/C=C/C(=O)/C=C(O)/C=C/c2ccc(O)c(OC)c2)ccc1O,1.02
4,O=C1N=NC(=O)N1c1ccccc1,1.19
5,C/C=C/c1cc2c(c(=O)o1)C(=O)[C@@H](O)[C@H](C)O2,0.9
6,COC(=O)CNC(=O)c1ccc([C@H](O)c2ccccc2)cn1,1
7,O=c1c(O)c(-c2ccc(O)c(O)c2)oc2c(O[C@@H]3O[C@H](CO)[C@H](O)[C@@H](O)[C@H]3O)c(O)cc(O)c12,1.06
8,O=c1c(O)cccc2cc(O)c(O)c(O)c12,1.11
9,COC(=O)C[C@@H]1C2(C)C(=O)[C@@H](CC3C2CC[C@]2(C)C3CC(=O)O[C@H]2c2ccoc2)[C@H](OC(C)=O)C1(C)C (some centres not stated),1.04
10,COC(=O)[C@H](Cc1ccccc1)NC(=O)/C(=C1\OC(=O)C(c2ccccc2)=C1O)c1ccccc1,0.92
11,CCC(C)[C@H]1O[C@]2(CC[C@@H]1C)C[C@@H]1C[C@@H](C/C=C(\C)[C@@H](OC3C[C@H](OC)C(O[C@H]4C[C@H](OC)[C@@H](O)[C@H](C)O4)[C@H](C)O3)[C@@H](C)/C=C/C=C3\COC4[C@H](O)C(C)=C[C@@H](C(=O)O1)[C@]34O)O2 (some centres not stated),1.17
12,CC/C=C1C=C(/C=C/CO)C(=O)O/1,1.05
13,C=C1C(=O)OC(C(=O)OC)C1CCCCCCCC(C)O (configuration not stated),1.11
14,Oc1ccc(Oc2cnc3ccc(Cl)cc3n2)cc1,1.41
15,C[C@H]1CC[C@@H](C(C)(C)O)CC2=C1CC[C@@H]2C,0.71
16,CC1OC(O[C@H]2/C=C/C=C/C=C/C=C/C=C/C=C/C=C/[C@H](C)[C@@H](O)[C@@H](C)[C@H](C)OC(=O)CC(O)CC(O)CCC(O)C(O)CC(O)C[C@]3(O)C[C@H](O)C(C(=O)O)C(C2)O3)C(O)[C@@H](N)C1O (some centres not stated),1.18
17,NC(=O)C[C@H](NC(=O)OCc1ccccc1)C(=O)O,0.87
18,COc1c(F)c(F)cc2c(=O)c(C(=O)NO)cn(C3CC3)c12,0.97
19,CC(CCC(=O)O)[C@H]1CCC2C3CC[C@@H]4CCCC[C@]4(C)C3CC[C@@]21C (some centres not stated),1.12
20,CO/C(C)=C1/C(=O)C(CO)OC1O (configuration not stated),0.93
21,O=C1Cc2cc(O)ccc2O1,0.91
22,O=C(Nc1ccc(Cl)cc1)Nc1ccc(CO)cc1,1.29
23,C=C[C@](C)(O)CC[C@@H]1[C@@]2(C)CCCC(C)(C)[C@@H]2CC[C@]1(C)O,1.16
